Data published in PubChem BioAssay AID1159580 (chemical genetic matrix, 2015).
Values joined by “and” are separate entries in the source; they are usually repeats but may differ in a detail not shown here. Identical values can stand only once. The campaign covered roughly 5,500 compounds. About 2,000 (36%) were called active. Inconclusive results (about 18%) are left out. No stated cut-off is given here; in the data, active means normalized growth mostly below about 0.91 (no sharp cut-off); inconclusive means no clear call, values can overlap the other calls; inactive means mostly above about 0.92. This is one part of the list.

Test: chemical genetic growth profiling, strain panel (AID 1159580);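 further: tested at 20 µM; growth read once vehicle control cultures reached saturation at 30 °C; 1 = growth at the plate median or of vehicle wells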
Details: S. cerevisiae deletion strains, growth OD

Measured: normalized growth

CC(NCCC(c1ccccc1)c1ccccc1)c1ccccc1 (configuration not stated)
active: locus YAL021C, strain ccr4, stronger effect = lower value 0.592 | locus YAL026C, strain drs2, stronger effect = lower value 0.47 | locus YBR021W, strain FUR4, stronger effect = lower value 0.447 | locus YBR023C, strain chs3, stronger effect = lower value 0.799 | locus YBR279W, strain paf1, stronger effect = lower value 0.893 | locus YDR069C, strain doa4, stronger effect = lower value 0.57 | locus YDR195W, strain ref2 1.28 [resistant] | locus YDR388W, stronger effect = lower value 0.328 | locus YER015W, strain faa2, stronger effect = lower value 0.9 | locus YFR010W, strain ubp6, stronger effect = lower value 0.559 | locus YGL253W, strain hxk2, stronger effect = lower value 0.868 | locus YGR135W, strain pre9, stronger effect = lower value 0.832 | locus YGR229C, strain SMI1, stronger effect = lower value 0.623 | locus YGR252W, strain gcn5, stronger effect = lower value 0.679 | locus YHR013C, strain ard1, stronger effect = lower value 0.655 | locus YHR142W, strain chs7, stronger effect = lower value 0.802 | locus YJL095W, strain BCK1 (second series), stronger effect = lower value 0.901
inactive: locus YAL013W, strain DEP1, stronger effect = lower value 0.925 | locus YAL030W, strain snc1, stronger effect = lower value 0.992 | locus YBL061C, strain skt5, stronger effect = lower value 0.934 | locus YBR009C, strain hhf1, stronger effect = lower value 0.953 | locus YBR171W, strain sec66, stronger effect = lower value 1 | locus YBR229C, strain ROT2, stronger effect = lower value 0.946 | locus YBR231C, strain swc5, stronger effect = lower value 0.944 | locus YCL011C, strain gbp2, stronger effect = lower value 0.97 | locus YCL016C, strain dcc1, stronger effect = lower value 0.964 | locus YCL029C, strain bik1, stronger effect = lower value 0.975 | locus YCL061C, strain MRC1, stronger effect = lower value 1.02 | locus YCL069W, strain vba3, stronger effect = lower value 1.01 | locus YCR088W, strain abp1, stronger effect = lower value 1.02 | locus YDL005C, strain med2, stronger effect = lower value 1.03 | locus YDL035C, strain GPR1, stronger effect = lower value 0.908 | locus YDL040C, strain nat1, stronger effect = lower value 0.991 | locus YDL074C, strain BRE1, stronger effect = lower value 0.831 | locus YDL101C, strain DUN1, stronger effect = lower value 0.971 | locus YDL134C, strain PPH21, stronger effect = lower value 0.968 | locus YDL185W, strain tfp1, stronger effect = lower value 0.959 | locus YDL192W, strain arf1, stronger effect = lower value 0.985 | locus YDR001C, strain nth1, stronger effect = lower value 1.01 | locus YDR101C, strain arx1, stronger effect = lower value 0.994 | locus YDR137W, strain rgp1, stronger effect = lower value 0.981 | locus YDR150W, strain NUM1, stronger effect = lower value 0.97 | locus YDR159W, strain sac3, stronger effect = lower value 1.09 | locus YDR162C, strain NBP2, stronger effect = lower value 0.936 | locus YDR297W, strain sur2, stronger effect = lower value 1.01 | locus YDR318W, strain mcm21, stronger effect = lower value 0.952 | locus YDR334W, strain swr1, stronger effect = lower value 1.01 | locus YDR335W, strain msn5, stronger effect = lower value 1 | locus YDR392W, strain spt3, stronger effect = lower value 0.93 | locus YDR502C, strain sam2, stronger effect = lower value 0.964 | locus YEL003W, strain gim4, stronger effect = lower value 0.988 | locus YEL037C, strain rad23, stronger effect = lower value 0.98 | locus YEL061C, strain CIN8 (second series), stronger effect = lower value 1 | locus YEL061C, strain CIN8, stronger effect = lower value 0.987 | locus YER016W, strain bim1, stronger effect = lower value 1 | locus YER110C, stronger effect = lower value 0.978 | locus YER111C, strain swi4, stronger effect = lower value 1.01 | locus YER155C, strain BEM2 (second series), stronger effect = lower value 0.978 | locus YER155C, strain BEM2, stronger effect = lower value 0.999 | locus YER167W, strain BCK2, stronger effect = lower value 0.964 | locus YGL078C, strain dbp3, stronger effect = lower value 0.977 | locus YGL086W, strain mad1, stronger effect = lower value 0.96 | locus YGL167C, strain pmr1, stronger effect = lower value 1.01 | locus YGL173C, strain kem1, stronger effect = lower value 0.971 | locus YGL227W, strain vid30, stronger effect = lower value 1 | locus YGL240W, strain doc1, stronger effect = lower value 1.05 | locus YGL248W, strain PDE1, stronger effect = lower value 0.979 | locus YGR078C, strain PAC10, stronger effect = lower value 0.909 | locus YHR027C, strain rpn1, stronger effect = lower value 0.944 | locus YHR030C, strain SLT2, stronger effect = lower value 0.974 and 0.983 | locus YHR079C, strain IRE1 (second series), stronger effect = lower value 0.99 | locus YHR079C, strain IRE1, stronger effect = lower value 0.982 | locus YHR094C, strain hxt1, stronger effect = lower value 0.991 | locus YHR129C, strain ARP1, stronger effect = lower value 0.974 | locus YHR200W, strain rpn10, stronger effect = lower value 0.99 | locus YIL066C, strain RNR3, stronger effect = lower value 0.948 | locus YIL073C, strain SPO22, stronger effect = lower value 1.14 | locus YIL125W, strain kgd1, stronger effect = lower value 0.989 | locus YIR030C, strain dcg1, stronger effect = lower value 0.978 | locus YJL092W, strain hpr5, stronger effect = lower value 0.986 | locus YJL095W, strain BCK1, stronger effect = lower value 0.824 and 0.989 | locus YJL115W, strain asf1, stronger effect = lower value 1 | locus YJL129C, strain trk1, stronger effect = lower value 1 | locus YJL134W, strain LCB3, stronger effect = lower value 0.988 | locus YJL154C, strain vps35, stronger effect = lower value 0.998 | locus YJL164C, strain tpk1, stronger effect = lower value 0.922 | locus YJL166W, strain qcr8, stronger effect = lower value 0.914 | locus YJL168C, strain set2, stronger effect = lower value 0.991 | locus YJL187C, strain SWE1 (second series), stronger effect = lower value 0.931 | locus YJL187C, strain SWE1, stronger effect = lower value 0.978 | locus YJR043C, strain POL32, stronger effect = lower value 1 | locus YJR066W, strain TOR1, stronger effect = lower value 0.903
